Reference: publication PMC5540273 (PLoS ONE, 2017)

test system: T1, DCAMKL1; settings: concentration: 1 μM, replicates: in singlicate; n = 1
T1 construct: gene DCLK1
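Note: KINOMEscan kinase panel screen.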

Question: `Cc1ccc(C)c(NC(=O)NC2CCN(c3ccnc(Nc4ccc(F)cc4)n3)C2)c1` (stereo not shown) [GSK1379720] was tested. Which “%Inh” value did it give?
Answer: 6%

Question: How did the “%Inh” value turn out when `Cl.Cl.NCC(NC(=O)c1cc(-c2ccccc2)c(-c2ccnc3[nH]ccc23)s1)c1ccccc1` (stereo not shown) [GSK1321561] was run?
Answer: 0%

Question: For `CN(C)Cc1ccc(-c2ccc3c(Nc4ccc(Oc5ccccn5)cc4)ccnc3c2)o1` [GW567148], which “%Inh” value is on record?
Answer: 14%

Question: How did the “%Inh” value turn out when `COc1cccc(C(=O)Nc2cccc(Oc3ccc4nc(NC(=O)C5CC5)cn4n3)c2)c1` was run?
Answer: 20%

Question: How did the “%Inh” value turn out when `CNC(=O)c1ccccc1Nc1nc(Nc2ccc(N3CCOCC3)cc2)ncc1Cl.Cl` [GSK1576028] was run?
Answer: 52%

Question: `C[C@@H]1CC[C@@H](C(=O)Nc2ccccc2)CN1c1cc(-c2ccc3c(N)n[nH]c3c2)nc(N)n1` [GSK2286062] was tested. Which “%Inh” value did it give?
Answer: 7%

Question: Which “%Inh” value does the source give for `Cn1cc(-c2ccc3c(c2)CCN3C(=O)Cc2cccc(Cl)c2)c2c(N)ncnc21` [GSK2606590] here?
Answer: 12%

Question: How did the “%Inh” value turn out when `FC(F)(F)c1ccc(/C=C/c2cncnc2Nc2ccc3[nH]c(Cc4ccccc4)nc3c2)cc1` [GW709199] was run?
Answer: 9%

Question: How did the “%Inh” value turn out when `COc1cccc(NC(=O)NC2CCN(c3ccnc(Nc4cc(OC)c(OC)c(OC)c4)n3)C2)c1` (stereo not shown) [GSK1379763] was run?
Answer: 0%

Question: `Fc1ccc(-c2ncn(C3CCNCC3)c2-c2ccnc(Oc3ccc(-c4ccccc4)cc3)n2)cc1` [SB-245391] was tested. Which “%Inh” value did it give?
Answer: 10%

Question: How did the “%Inh” value turn out when `Oc1cc(Nc2ccnc3cc(I)ccc23)ccc1F` [GW552771] was run?
Answer: 0%

Question: With `COC(=O)Nc1nc2ccc(Oc3ccc(NC(=O)Nc4cc(C(F)(F)F)ccc4F)cc3)cc2n1C.Cl` [GW692089] as the molecule, how does the “%Inh” value read?
Answer: 6%

Question: `CC(=O)N1CCN(c2ccc(Nc3nccc(-c4sc(C(C)C)nc4-c4cccc(NS(=O)(=O)c5cccc(Cl)c5)c4)n3)cn2)CC1` [GSK1660437] was tested. Which “%Inh” value did it give?
Answer: 9%

Question: Which “%Inh” value does the source give for `Cl.Cl.NCC(C(=O)Nc1cc(Br)c(-c2ccnc3[nH]ccc23)s1)c1ccccc1` (stereo not shown) [GSK1269851] here?
Answer: 9%

Question: How did the “%Inh” value turn out when `CC(C)(C)c1ccc2nccc(Nc3cccc(O)c3)c2c1` [GW856795] was run?
Answer: 14%

Question: `NCCCC(NC(=O)c1cc(Br)c(-c2ccnc3[nH]ccc23)s1)c1ccccc1.O=C(O)C(F)(F)F.O=C(O)C(F)(F)F` (stereo not shown) [GSK1287544] was tested. Which “%Inh” value did it give?
Answer: 8%

Question: How did the “%Inh” value turn out when `Cl.c1ccc(-c2ccc3c(Nc4ccc5[nH]ncc5c4)ccnc3c2)nc1` [GW440137] was run?
Answer: 12%

Question: Which “%Inh” value does the source give for `c1ccc(Oc2ccc(Nc3ccnc4cc(-c5ccc(CNCCN6CCOCC6)o5)ccc34)cc2)nc1` [GW567145] here?
Answer: 20%

Question: Which “%Inh” value does the source give for `O=C(Nc1cccc(Oc2ccc3nc(NC(=O)C4CC4)cn3n2)c1)c1ccccc1C(F)(F)F` here?
Answer: 39%

Question: With `CC(C)c1nc(-c2cccc(NS(=O)(=O)c3c(F)cccc3F)c2F)c(-c2ccnc(Nc3ccc(N4CCOCC4)nc3)n2)s1` [GSK2008607] as the molecule, how does the “%Inh” value read?
Answer: 57%

Question: With `Nc1ncc(-c2cccnc2)c2scc(-c3ccc4c(c3)CCN4C(=O)Cc3ccccc3)c12` [GSK683281] as the molecule, how does the “%Inh” value read?
Answer: 20%

Question: How did the “%Inh” value turn out when `Cn1cc(-c2ccc3c(c2)CCN3C(=O)Cc2cccc(F)c2)c2c(N)ncnc21` [GSK2603358] was run?
Answer: 14%

Question: For `Cl.NC(=O)c1cccc(Nc2nccc(Nc3ccc(Oc4c(Cl)cccc4Cl)c(Cl)c3)n2)c1` [GW659009], which “%Inh” value is on record?
Answer: 0%

Question: With `COCCOCCOc1cc2ncc3c4ccc(C#N)cc4[nH]c3c2cc1OC` as the molecule, how does the “%Inh” value read?
Answer: 20%

Question: Which “%Inh” value does the source give for `COc1cccc(-c2ccc3c(NC(=O)C4CC4)n[nH]c3n2)c1` [SB-710903] here?
Answer: 21%

Question: How did the “%Inh” value turn out when `Nc1ncc(-c2ccc3nccc(-c4ccncc4)c3c2)cc1S(=O)(=O)N1CCOCC1` [GSK1627798] was run?
Answer: 0%

Question: `Cc1ccc(C(=O)N2CC[C@@H](O)C2)cc1-n1c(C)cc(OCc2ccc(F)cc2F)c(Br)c1=O` was tested. Which “%Inh” value did it give?
Answer: 40%

Question: Which “%Inh” value does the source give for `O=C(O)C(F)(F)F.O=C(O)C(F)(F)F.O=c1[nH]ccc2nc(N[C@@H]3CCCNC3)nc(Nc3ccc(S(=O)(=O)N4CCOCC4)cc3)c12` [GSK2177277] here?
Answer: 98.1%

Question: Which “%Inh” value does the source give for `COc1cc(Nc2nccc(-c3c(-c4cccc(NC(=O)c5c(F)cccc5F)c4)nn4ncccc34)n2)cc(OC)c1OC` [GSK327238] here?
Answer: 12%

Question: How did the “%Inh” value turn out when `COc1cccc(C2=C(Nc3ccc(Cl)c(C(=O)O)c3)C(=O)NC2=O)c1` [SB-390769] was run?
Answer: 100%

Question: For `Cc1ccc(C(=O)Nc2ccc(Nc3ccnc4cc(-c5nccs5)ccc34)cc2O)cc1.Cl` [GW494702], which “%Inh” value is on record?
Answer: 0%

Question: How did the “%Inh” value turn out when `CCn1c(-c2nonc2N)nc2c(C#CC(C)(C)O)nc(OC[C@H](N)c3ccccc3)cc21` [GSK943949] was run?
Answer: 12%

Question: For `COC(=O)Nc1nc2cc(Oc3ccc(NC(=O)Nc4cc(C(F)(F)F)ccc4F)cn3)ccc2[nH]1.Cl.Cl` [GW681170], which “%Inh” value is on record?
Answer: 11%

Question: Which “%Inh” value does the source give for `Cl.Cl.NCC(NCc1ccc(-c2ccnc3[nH]ccc23)s1)c1ccccc1` (stereo not shown) [GSK1321565] here?
Answer: 21%

Question: For `O=c1[nH]cc(-c2ccc(N3CCOCC3)cc2)c2sc(-c3cn[nH]c3)cc12` [GSK2276055], which “%Inh” value is on record?
Answer: 12%

Question: Which “%Inh” value does the source give for `c1ccc(-c2cnc3nccnn23)cc1` [AH20685] here?
Answer: 0%

Question: With `COc1cc(Nc2nccc(-c3c(-c4cccc(NC(=O)c5c(F)cccc5F)c4)nn4ccccc34)n2)cc(OC)c1OC` [GSK323521] as the molecule, how does the “%Inh” value read?
Answer: 9%
